Eight compounds from PubChem BioAssay (Tox21) can be followed below.

Test [1] can be described thus: A CellTox Green Cytotoxicity Assay to monitor cytotoxicity in HEK293 cells - 32 hour (AID 1224881). Also: nearly all actives have a fitted effect of over 40% in size. Also: potency is read from the fitted curve at half-maximal effect. Summed up: (§1)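 Fluorescence from a DNA-binding dye excluded by viable cells was measured repeatedly in the same HEK293 wells (600 cells/well) during continuous compound exposure at 37 C. Each assay gives one read point: 0, 8, 16, 24, 32 or 40 h.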
Test [2] in a line: A CellTox Green Cytotoxicity Assay to monitor cytotoxicity in HepG2 cells - 0 hour (AID 1224882). Also: nearly all actives have a fitted effect of over 35% in size. Also: potency is read from the fitted curve at half-maximal effect. The method in brief:
(§2)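 Real-time cytotoxicity: fluorescence of a cell-impermeant cyanine dye binding DNA of dead HepG2 cells, measured repeatedly (0–40 h) during compound exposure at 37 C. Cells seeded 600/well with reagent, dosed after 5 h.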

Test [3] can be described thus: A CellTox Green Cytotoxicity Assay to monitor cytotoxicity in HepG2 cells - 32 hour (AID 1224883). Also: nearly all actives have a fitted effect of over 50% in size. Also: potency is read from the fitted curve at half-maximal effect. Summed up: as §2
The nature of test [4]: A CellTox Green Cytotoxicity Assay to monitor cytotoxicity in HEK293 cells - 8 hour (AID 1224884). Also: nearly all actives have a fitted effect of over 35% in size. Also: potency is read from the fitted curve at half-maximal effect. Summed up: as §1
Test [5] is described as follows: qHTS RealTime-Glo MT Cell Viability Assay in HepG2 cells - 16 hour (AID 1224885). Also: nearly all actives have a fitted effect of over 50% in size. The method in brief:
(§3)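 Tox21 10K library screened in qHTS format on HepG2 cells carrying RealTime-Glo reagents. Compounds were added after a 5 h preincubation, and the luminescent signal from continuous culture was measured repeatedly during 40 h treatment.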
In general terms: qHTS replaces the single test concentration by a dilution series.

Test [6] is described as follows: qHTS RealTime-Glo MT Cell Viability Assay in HEK293 cells - 24 hour (AID 1224886). Also: top concentration of the series differs between compounds; nearly all actives have a fitted effect of over 50% in size. The method in brief:
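Luminescence generated by NanoLuc from substrate produced by living HEK293 cells served as the viability signal. Each value reflects the reading at its stated time point during continuous 40 h compound exposure at 37 C.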

Test [7] can be described thus: qHTS RealTime-Glo MT Cell Viability Assay in HEK293 cells - 8 hour (AID 1224887). Also: top concentration of the series differs between compounds; nearly all actives have a fitted effect of over 50% in size. Summed up: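 Luminescence, which tracks viable cell number through reduction of the prosubstrate to a NanoLuc substrate, was read over continuous 37 C culture. Cells (600/well) were premixed with reagent and rested 5 h before 23 nL of compound in DMSO was pinned.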
The nature of test [8]: A CellTox Green Cytotoxicity Assay to monitor cytotoxicity in HEK293 cells - 16 hour (AID 1224888). Also: nearly all actives have a fitted effect of over 35% in size. Also: potency is read from the fitted curve at half-maximal effect. Summed up: as §1
Test [9] in a line: qHTS RealTime-Glo MT Cell Viability Assay in HepG2 cells - 0 hour (AID 1224889). Also: nearly all actives have a fitted effect of over 50% in size. The method in brief:
as §3

The nature of test [10]: A CellTox Green Cytotoxicity Assay to monitor cytotoxicity in HepG2 cells - 8 hour (AID 1224890). Also: nearly all actives have a fitted effect of over 45% in size. Summed up:
as §2

Test [11] can be described thus: qHTS assay to identify small molecule antagonists of the estrogen receptor alpha (ER-alpha) signaling pathway using the BG1 cell line in the presence of 0.1 nM 17-beta-estradiol - cell viability counter screen (AID 1259241). Also: nearly all actives have a fitted effect of over 40% in size. Summed up: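 CellTiter-Fluor read (30 min, 37C) on ER-alpha/ERE-luc VM7Luc4E2 cells; 22 hr compound treatment; agonist 0.1 nM E2 final; same-well multiplex.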

Test [12] in a line: qHTS assay to identify small molecule antagonists of the androgen receptor (AR) signaling pathway using the MDA cell line in the presence of 0.5 nM R1881 - cell viability counter screen (AID 1259242). Also: nearly all actives have a fitted effect of over 45% in size. The method in brief: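 Live-cell protease activity was measured by CellTiter-Fluor fluorescence after 30 min. Before that, MDA-kb2 MMTV-luciferase cells had 16 hr at 37C without CO2, exposed to test compounds and 0.5 nM R1881 final.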

A short description of test [13]: qHTS assay to identify small molecule phospholipidosis (PLD) inducers (AID 1259344; active = well fitted curve in the direction sought with a large enough effect; an effect the other way counts as inactive or inconclusive). The method in brief:
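Accumulated phospholipid, stained red by LipidTOX during 24 h compound treatment of HepG2 cells at 37 C, is quantified from images as pit number and intensity, normalised per cell using Hoechst-stained nuclei.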

A short description of test [14]: qHTS assay to identify small molecule HDAC inhibitors (AID 1259364). Also: nearly all actives have a fitted effect of over 45% in size. Also: potency is read from the fitted curve at half-maximal effect. As to activity change, negative = inhibition: top concentration of the series differs between compounds. Summed up: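 Luminescence read after 30 min room-temperature HDAC-Glo incubation measures cellular class I/II HDAC activity. Compounds were applied for 2 hr at 37 C to HCT-116 wild-type cells seeded the day before.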
Test [15] can be described thus: qHTS assay to identify small molecule HDAC inhibitors - cell viability counter screen (AID 1259365). The method in brief: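 To flag cytotoxic hits, 1,500 wild-type HCT-116 cells per well, plated the day before, receive test compounds for 2hr at 37 C before CellTiter-Glo reagent and a luminescence read.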
Test [16] in a line: qHTS assay to identify small molecule agonists of the sonic hedgehog signaling (Shh) pathway - cell viability counter screen (AID 1259366). Also: nearly all actives have a fitted effect of over 50% in size. The method in brief: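 Fluorescence from CellTiter-Fluor reports live cells in this counter screen. NIH/3T3-derived Gli1-Luc reporter cells receive test compounds for 24hr at 37C; reagent goes in at 23hr.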
Test [17] is described as follows: qHTS assay to identify small molecule antagonists of the sonic hedgehog signaling (Shh) pathway - cell viability counter screen (AID 1259367). Also: nearly all actives have a fitted effect of over 55% in size. The method in brief: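 CellTiter-Fluor signal in conditioned medium-stimulated 3T3 Gli1-Luc cells, 23 hr compound exposure, 37C.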
The nature of test [18]: qHTS assay to identify small molecule agonists of the sonic hedgehog signaling (Shh) pathway (AID 1259368; calls by dose curve;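 also: NIH/3T3-derived 3T3Gli1-Luc cells carrying a stable Gli1-driven firefly luciferase reporter; series mostly up to about 92 µM; nearly all actives have a fitted effect of over 15% in size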). Summed up: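 Luminescence was read after 30 min at room temperature with luciferase reagent. Before that, 3T3Gli1-Luc cells (NIH/3T3 clone, stable Gli1-Luc reporter; 2,000/well) were exposed to compounds for 24 hr at 37C, 5% CO2, compounds being added 4 hr post-plating.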

Test [19] has as its target Estrogen receptor (Homo sapiens) (UniProt P03372). In words: qHTS assay to identify small molecule antagonists of the estrogen receptor alpha (ER-alpha) signaling pathway using the BG1 cell line in the presence of 0.1 nM 17-beta-estradiol (AID 1259244). Also: nearly all actives have a fitted effect of over 50% in size. The method in brief:
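Luciferase luminescence (ONE-Glo, 30 min at room temperature) was read after 22 hr at 37C exposure to compounds plus 17beta-estradiol at 0.1 nM final. Cells were VM7Luc4E2 with endogenous ER-alpha and an ERE-driven luciferase, pre-cultured 5 days in hormone-depleted medium.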

Values without a mark were called inactive. Inconclusive results are not listed. Calls of active or inactive are those of the source. Unless noted, calls follow the shape of the dose curve; as a rule, active = well fitted curve in the direction sought with a large enough effect in the repeat runs; inconclusive = weak or mixed curves; inactive = no such curve, though single readings can be large; an effect the other way counts as inactive or inconclusive.
% is scaled to controls: 0 for no effect and ±100 for the full control effect.

Estrogen receptor (Homo sapiens), sequence (P03372 whole entry, looked up): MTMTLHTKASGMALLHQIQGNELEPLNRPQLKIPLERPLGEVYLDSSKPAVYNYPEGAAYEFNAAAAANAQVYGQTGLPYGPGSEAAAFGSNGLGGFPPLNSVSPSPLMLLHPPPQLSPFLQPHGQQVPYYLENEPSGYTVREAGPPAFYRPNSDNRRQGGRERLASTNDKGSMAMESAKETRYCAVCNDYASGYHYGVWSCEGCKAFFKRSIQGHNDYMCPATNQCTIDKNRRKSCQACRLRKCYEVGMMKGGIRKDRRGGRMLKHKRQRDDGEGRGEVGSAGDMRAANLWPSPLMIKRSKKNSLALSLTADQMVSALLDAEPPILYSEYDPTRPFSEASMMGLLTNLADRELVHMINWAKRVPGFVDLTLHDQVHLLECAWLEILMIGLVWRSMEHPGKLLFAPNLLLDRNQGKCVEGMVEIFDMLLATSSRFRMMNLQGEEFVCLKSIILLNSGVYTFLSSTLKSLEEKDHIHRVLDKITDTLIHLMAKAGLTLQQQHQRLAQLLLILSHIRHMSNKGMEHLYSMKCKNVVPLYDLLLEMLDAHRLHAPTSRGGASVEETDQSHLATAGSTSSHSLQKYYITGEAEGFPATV

Consider `NC(=S)N/N=C/c1cccnc1`, for which the Potency entry in test [1], in test [2], in test [3], in test [4], in [5] and in test [6] was “inactive” each time. For the same compound, the Potency result in [7], in test [8], in [9], in test [10], in test [11] and in test [12] was “inactive” each time. Further, the Potency entry in [13], in [14], in [16] and in [17] was “inactive” throughout. For the same compound, the call in [15] and in test [18] was inactive.

As for `O=C(CC(=O)c1ccccc1)c1ccccc1`, the Potency result in [1], in [2], in [3], in test [4], in [5] and in test [6] was “inactive” throughout. Moreover, the Potency entry in [7], in test [8], in [9], in [10], in [11] and in [12] was “inactive” each time. In addition, the Potency result in test [17] is “inactive”. The Potency in test [14] was 2.93 µM (active).

Turning to `CC(=O)NCCCS(=O)(=O)O`, the Potency was 15 µM (active) in test [1]; 16.9 µM (active) in [2]; 16.9 µM (active) in test [3]; 16.9 µM (active) in [4]; 18.9 µM (active) in [8]. Also, the Potency entry in [5], in test [6], in test [7], in test [9], in test [11] and in test [12] was “inactive” in each case. Also, the Potency result in [19], in [13], in [14], in test [16] and in test [17] was “inactive” in each case. In addition, the compound was called inactive in test [15] and in test [18].

Take `Cc1ccc2c(ccc3ccccc32)c1`: the Potency entry in test [1], in test [2], in [3], in test [4], in [5] and in test [6] was “inactive” each time. Besides, the Potency result in test [7], in test [8], in [9], in test [10], in test [11] and in test [12] was “inactive” each time. In addition, the Potency entry in test [19], in [14], in [16] and in test [17] was “inactive” each time. For the same compound, the call in test [15] and in [18] was inactive.

For `CNS(=O)(=O)Cc1ccc2[nH]cc(CCN(C)C)c2c1`, the Potency entry in test [1], in test [2], in test [3], in test [4], in test [5] and in [6] was “inactive” in each case. For the same compound, the Potency entry in test [7], in test [8], in [9], in test [10], in [11] and in test [12] was “inactive” in each case. The Potency result in test [13], in [14] and in test [16] was “inactive” throughout. Besides, the call in test [15] and in test [18] was inactive.

`O=C(CCN1CCN2CCCC2C1)N1c2ccccc2Sc2ccc(Cl)cc21` (stereo not given): the cytotoxicity increase in [1] is 1.45% [at 15.8 µM]; in test [3], 16.3% [at 15.8 µM]; in test [4] it was -4.39% [at 15.8 µM]; in test [10], 7.39% [at 15.8 µM]. Also, the cytotoxicity in test [2] was 0.972% [at 15.8 µM]. For the same compound, in test [5], the activity change, negative = cytotoxic is -5.42% [at 15.8 µM]. The activity change, negative = cytotoxicity in [6] is -17.5% [at 15.8 µM]; in test [7], -6.11% [at 15.8 µM]; in [9], -0.655% [at 15.8 µM]; in [11], -14.8% [at 19 µM]. Besides, the activity change in test [8] is 1.83% [at 15.8 µM, hits give high values]; in test [18], -0.0401% [at 18.9 µM]. Besides, the viability change, negative = cytotoxic in test [12] was -3.61% [at 19 µM]. In addition, the values for the activity change, negative = inhibition in [19] and in test [14] were 3.86% [at 19 µM] and 3.91% [at 19 µM], respectively.

As to `CCOC(=O)C1=NN(c2ccccc2)C(=O)C1`, the Potency entry in test [1], in [2], in test [3], in [4], in test [5] and in test [6] was “inactive” in each case. Also, the Potency entry in test [7], in [8], in [9], in test [10], in test [11] and in test [12] was “inactive” throughout. In addition, the Potency entry in test [19], in test [14], in [16] and in test [17] was “inactive” throughout. Moreover, the result in test [15] and in test [18] was inactive.

Regarding `CCC(=O)OC(C)(C)C1CC=C(C)CC1` (stereo not given), the Potency result in test [1], in [2], in test [3], in test [4], in [5] and in test [6] was “inactive” throughout. The Potency entry in test [7], in test [8], in test [9], in test [10], in test [11] and in test [12] was “inactive” throughout. In addition, the Potency result in [19], in test [14] and in [16] was “inactive” each time. The result in [15] and in test [18] was inactive.
